Compound activity: PubChem, Sanford-Burnham Center for Chemical Genomics
Sampled rows, rich in hits. Any-hit rate of the full collection: about 31%.
CYP2C9 inhib: blocks human cytochrome P450 2C9. CYP2C9 Supersomes, luciferin-H conversion, luminescence. inhibition, % at 5 µM. actives 20% (n = 96,000);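 active = blocking of liver enzyme CYP2C9 beyond about 50% at 5 µM, limit read from the data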
Target sequence (P11712 whole entry, looked up): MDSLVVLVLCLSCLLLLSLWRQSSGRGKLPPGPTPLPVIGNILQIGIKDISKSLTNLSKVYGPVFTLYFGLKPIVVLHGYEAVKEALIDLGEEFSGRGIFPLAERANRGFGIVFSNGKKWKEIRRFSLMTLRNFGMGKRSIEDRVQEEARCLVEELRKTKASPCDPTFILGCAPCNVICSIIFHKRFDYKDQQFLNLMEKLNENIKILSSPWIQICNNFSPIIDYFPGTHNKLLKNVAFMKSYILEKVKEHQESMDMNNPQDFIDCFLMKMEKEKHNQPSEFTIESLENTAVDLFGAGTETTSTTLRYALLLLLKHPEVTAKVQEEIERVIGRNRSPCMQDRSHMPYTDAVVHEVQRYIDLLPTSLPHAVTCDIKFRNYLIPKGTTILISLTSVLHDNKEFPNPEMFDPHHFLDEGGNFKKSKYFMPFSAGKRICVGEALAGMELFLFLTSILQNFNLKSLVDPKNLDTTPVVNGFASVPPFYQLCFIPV
CYP2C19 act: cytochrome P450 2C19 (human) activation | recombinant CYP2C19, luciferin-H EGE luminescence; stronger effect = higher value; 0 = fully inhibited enzyme, 1 = untreated enzyme | 96,000 tested, under 10 active | activation factor at 5 µM | P33261 | AID 1025;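 active = activation factor of at least 2 at 5 µM in the primary screen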;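 also: 0 = wells with 2.5 mM tranylcypromine and 1 = vehicle-only wells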
PLAP act: activators of human placental alkaline phosphatase; activation fold at 20 µM; AID 696; actives 1.2% (n = 96,000); P05187; purified PLAP enzyme, luminescent substrate read-out; stronger effect = higher value; in the data active = activation fold above about 2
CYP2C9 act: CYP2C9 (human) activation; recombinant CYP2C9, luciferin-H conversion, luminescence; stronger effect = higher value; factor 1 = untreated enzyme, 0 = blocked; activation factor at 5 µM; actives 1.4% (n = 96,000); AID 1024;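 active = activation factor of 2 or more for CYP2C9 at a 5 µM dose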;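 also: 0 = sulfaphenazole-blocked wells and 1 = vehicle-only wells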
CYP2C19 inhib: blocks human cytochrome P450 2C19. P33261. CYP2C19 Supersomes, luciferin-H EGE luminescence, 30 min. inhibition, % at 5 µM. actives 21% (n = 96,000). AID 778;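 active = CYP2C19 inhibition above a set limit at 5 µM in the primary screen, cut at about 50% in these data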;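 also: plate controls were negative control wells for no effect and 2.5 mM tranylcypromine positive control for full effect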
Numbers without * were called inactive.

Results for COc1ccc(CNc2ccc3cn[nH]c3c2)c(OC)c1OC ?
CYP2C9 inhib: 86*; CYP2C19 act: 0; PLAP act: 2*; CYP2C9 act: 0.1; CYP2C19 inhib: 98*

How did COCCNC(=S)N/N=C(\C)c1ccc(-n2ccnc2)cc1 do in these assays?
CYP2C9 inhib: 100*; CYP2C19 act: 0; PLAP act: 1.2; CYP2C9 act: 0; CYP2C19 inhib: 99*

Results for CN1C(=O)c2cccc(NCCCN3C(=O)c4ccccc4C3=O)c2C1=O ?
CYP2C9 inhib: 28; CYP2C19 act: 0.7; PLAP act: 1.1; CYP2C9 act: 0.7; CYP2C19 inhib: 27

How did Cc1cc(C(=O)OCC(=O)Nc2cc(C(F)(F)F)ccc2N2CCOCC2)c(C)o1 do in these assays?
CYP2C9 inhib: 63*; CYP2C19 act: 0.7; PLAP act: 1.2; CYP2C9 act: 0.4; CYP2C19 inhib: 32

How did CCOc1ccc(S(=O)(=O)Nc2cccc(C(=O)N3CCN(c4ccc(OC)cc4)CC3)c2)cc1 do in these assays?
CYP2C9 inhib: 60*; CYP2C19 act: 0.4; PLAP act: 1.7; CYP2C9 act: 0.4; CYP2C19 inhib: 62*

Results for Cc1nc(-c2ccccc2)nc2[nH]ccc(=O)c12 ?
CYP2C9 inhib: 28; CYP2C19 act: 0.7; PLAP act: 1; CYP2C9 act: 0.7; CYP2C19 inhib: 30

What do the screens show for `CCc1cc2c(=O)n(N)c(CCC(=O)O)nc2s1`?
CYP2C9 inhib: -4; CYP2C19 act: 1.1; PLAP act: 1.2; CYP2C9 act: 1; CYP2C19 inhib: -6

What do the screens show for `CCOc1ccc(N(CC(=O)N/N=C/c2cc([N+](=O)[O-])ccc2Cl)S(C)(=O)=O)cc1`?
CYP2C9 inhib: 4; CYP2C19 act: 0.9; PLAP act: 0.9; CYP2C9 act: 1; CYP2C19 inhib: 7

What do the screens show for `CCOc1ccc(-c2nnc(-c3cccs3)o2)cc1`?
CYP2C9 inhib: 18; CYP2C19 act: 0.9; PLAP act: 0.9; CYP2C9 act: 0.8; CYP2C19 inhib: 8

Results for O=C(CCCn1c(=O)c2sccc2n(CC(=O)OCc2ccccc2)c1=O)NCc1ccco1 ?
CYP2C9 inhib: 2; CYP2C19 act: 0.5; PLAP act: 0.9; CYP2C9 act: 1; CYP2C19 inhib: 51*

What do the screens show for `COc1cccc(CNn2c(-c3cccc(C)c3)nc3ccccc3c2=O)c1`?
CYP2C9 inhib: 98*; CYP2C19 act: 0; PLAP act: 1.7; CYP2C9 act: 0; CYP2C19 inhib: 98*

What do the screens show for `CC1=Nc2ccccc2/C1=C/c1sc(=O)n(CC(=O)N2CCCC2)c1O`?
CYP2C9 inhib: 21; CYP2C19 act: 0.6; PLAP act: 1; CYP2C9 act: 0.8; CYP2C19 inhib: 39

How did Nc1cccc2c1C(=O)N(C(=O)c1ccc(S(=O)(=O)N3CCCCCC3)cc1)C2=O do in these assays?
CYP2C9 inhib: 57*; CYP2C19 act: 0.7; PLAP act: 1.3; CYP2C9 act: 0.4; CYP2C19 inhib: 29

How did CCN1CCN(C(c2ccccc2F)c2nnnn2Cc2ccc3c(c2)OCO3)CC1 (centres undefined) do in these assays?
CYP2C9 inhib: 11; CYP2C19 act: 0.7; PLAP act: 1.6; CYP2C9 act: 0.9; CYP2C19 inhib: 30

How did COc1cc2c(cc1OC)C(c1ccc(N(C)C)cc1)CC(=O)N2 (centres undefined) do in these assays?
CYP2C9 inhib: 6; CYP2C19 act: 0.5; PLAP act: 1.2; CYP2C9 act: 0.9; CYP2C19 inhib: 46

Results for Cc1ccc(N2C(=O)CSC23C(=O)Nc2ccccc23)cc1 (centres undefined) ?
CYP2C9 inhib: 42; CYP2C19 act: 0.2; PLAP act: 1.9; CYP2C9 act: 0.6; CYP2C19 inhib: 79*

How did CCn1c(NC(=O)Nc2cccc(C)c2C)cc2sccc21 do in these assays?
CYP2C9 inhib: 26; CYP2C19 act: 0.5; PLAP act: 0.8; CYP2C9 act: 0.7; CYP2C19 inhib: 47

Results for COCC(=O)N(c1ccc(C(C)C)cc1)C1C=CS(=O)(=O)C1 (centres undefined) ?
CYP2C9 inhib: -2; CYP2C19 act: 1; PLAP act: 0.8; CYP2C9 act: 1; CYP2C19 inhib: -4

What do the screens show for `CC(C#N)Sc1nc2ccccc2c(=O)n1-c1ccccc1` (centres undefined)?
CYP2C9 inhib: 33; CYP2C19 act: 1; PLAP act: 0.9; CYP2C9 act: 0.7; CYP2C19 inhib: -5

Results for COCCNC(=O)Cc1cn(C)c2ccccc12 ?
CYP2C9 inhib: -8; CYP2C19 act: 0.9; PLAP act: 0.9; CYP2C9 act: 1.1; CYP2C19 inhib: 9

Results for COC(=O)c1ccc(NCCc2csc(-c3ccc(C)cc3)n2)c([N+](=O)[O-])c1 ?
CYP2C9 inhib: 60*; CYP2C19 act: 0.5; PLAP act: 1; CYP2C9 act: 0.4; CYP2C19 inhib: 52*

What do the screens show for `O=C(CSc1nc2ccccc2[nH]1)NC(=O)NCc1ccco1`?
CYP2C9 inhib: 22; CYP2C19 act: 0.4; PLAP act: 1.6; CYP2C9 act: 0.8; CYP2C19 inhib: 57*

What do the screens show for `CC(=O)Cc1ccccc1OC(=O)c1ccco1`?
CYP2C9 inhib: -1; CYP2C19 act: 1; PLAP act: 1; CYP2C9 act: 1; CYP2C19 inhib: 5

What do the screens show for `CC(C)NC(=O)C1(O)c2ccccc2NC(=O)N1c1ccc(Cl)c(Cl)c1` (centres undefined)?
CYP2C9 inhib: 46; CYP2C19 act: 0.7; PLAP act: 0.9; CYP2C9 act: 0.5; CYP2C19 inhib: 26

Results for O=C(Nc1ccccc1Cl)c1cc(S(=O)(=O)N2CCCCC2)ccc1N1CCOCC1 ?
CYP2C9 inhib: 24; CYP2C19 act: 0.7; PLAP act: 1.3; CYP2C9 act: 0.8; CYP2C19 inhib: 32

What do the screens show for `Cn1c(-c2ccc(Br)cc2)cnc1NCc1cccnc1`?
CYP2C9 inhib: 23; CYP2C19 act: 0.6; PLAP act: 1.1; CYP2C9 act: 0.8; CYP2C19 inhib: 37

What do the screens show for `C=CCNc1nc2c(c(=O)[nH]c(=O)n2C)n1CCCCC`?
CYP2C9 inhib: 9; CYP2C19 act: 0.9; PLAP act: 0.9; CYP2C9 act: 0.9; CYP2C19 inhib: 6

What do the screens show for `O=C(CSc1nc(-c2ccccc2)c(-c2ccccc2)[nH]1)NCc1ccco1`?
CYP2C9 inhib: 50*; CYP2C19 act: 0.6; PLAP act: 1; CYP2C9 act: 0.5; CYP2C19 inhib: 37

How did O=C1NC(Cc2c[nH]c3ccccc23)C(=O)N1CCOc1ccc(F)cc1 (centres undefined) do in these assays?
CYP2C9 inhib: 71*; CYP2C19 act: 0.3; PLAP act: 0.7; CYP2C9 act: 0.3; CYP2C19 inhib: 74*

Results for Cc1c(C(=O)NCc2cccnc2)oc2c1C(=O)CC(C)(C)C2 ?
CYP2C9 inhib: 56*; CYP2C19 act: 0.2; PLAP act: 1.3; CYP2C9 act: 0.4; CYP2C19 inhib: 80*

What do the screens show for `N#Cc1c(N)oc(-c2ccccc2)c1-c1ccccc1`?
CYP2C9 inhib: 56*; CYP2C19 act: 0.3; PLAP act: 1.2; CYP2C9 act: 0.4; CYP2C19 inhib: 75*

Results for C=CCn1c(SCC(=O)N2CCOCC2)nc2sc3c(c2c1=O)CCCC3 ?
CYP2C9 inhib: 80*; CYP2C19 act: 0.3; PLAP act: 1.6; CYP2C9 act: 0.2; CYP2C19 inhib: 71*

Results for O=C(CSc1nnnn1-c1ccc(O)cc1)Nc1cccc(S(=O)(=O)N2CCCC2)c1 ?
CYP2C9 inhib: 38; CYP2C19 act: 0.1; PLAP act: 1.3; CYP2C9 act: 0.6; CYP2C19 inhib: 93*
